Molecules are shown by their SMILES. Values joined by “and” are separate entries in the source; they are usually repeats but may differ in a detail not shown here. Equal values may be shown once. More than one record can exist for a structure, and the calls need not agree. Active and inactive are the calls of the source. How the source made its calls: active means hit-call score of the fitted dose curve at least 0.9, where 1 is the maximum; inactive means score below 0.9.

This experiment can be described thus: CCTE_Shafer_MEA_dev_spike_duration_mean: CCTE's Neural Network Formation Assay for Mean Spike Duration, Shafer Lab (AID 2284051).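 On AC50: potency for a decrease in mean network spike duration versus DMSO.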 The protocol:
CCTE_Shafer_MEA_dev assay is conducted using Axion Biosystems 48 well microelectrode array (MEA) plates and Maestro recording system. Each well of the MEA plate contains a grid of 16 microelectrodes embedded in the culture surface. Electrically active cells, such as neurons, can be cultured over the electrodes, and electrical activity in these cells can be recorded extracellularly. The spontaneous firing of neurons is captured from each electrode on a microsecond timescale providing both temporally and spatially precise data. […] The CCTE_Shafer_MEA_dev assay uses primary cultures of rat cortical neurons. Recordings are made on days post-plating 5, 7, 9 and 12. As these cultures mature over time, neural networks develop functional activity and form cohesive networks in which electrical activity can be highly coordinated. CCTE_Shafer_MEA_dev_spike_duration_mean is 1 of 19 assay components of the CCTE_Shafer_MEA_dev assay. It measures the average duration of network spikes (temporally-clustered groups of action potential firing across multiple electrodes) during a recording in a microelectrode array (MEA) using Axion Biosystems Maestro 768 channel amplifier with the AxIS adaptive spike detector. To collapse across multiple recordings made on days post-plating 5, 7, 9 and 12, the trapezoidal area-under-the-curve of the component is calculated.Data from the assay component CCTE_Shafer_MEA_dev_spike_duration_mean was analyzed into 1 assay endpoint. This assay endpoint, CCTE_Shafer_MEA_dev_spike_duration_mean, was analyzed in the negative analysis fitting direction relative to DMSO as the negative control and baseline of activity. Using a type of functional reporter, gain or loss-of-signal activity can be used to understand electrical activity.
On the day prior to culture, each well was coated thoroughly with 150 uL of 0.05% polyethyleneimine (PEI, Sigma Cat P3143) in 50 mM HEPES (Sigma Cat H7523) at a pH of 8. The plate was incubated at 37C for one hour. PEI was rinsed out with 500 uL of sterile water three times. Plates were stored at 4C until the day of culture. This culture was plated at a seeding density of 1.5 x 10^5 cells/well on a 48-well MEA plate, prepared as described above. Cells were administered via a 25 uL media/laminin ([…]; Sigma Cat L2020-1MG) drop directly onto the microelectrode array, as adding the cells with the laminin results in better attachment than pre-coating with laminin. After 2 hours, an additional 475 uL of cortical media was added and the cells returned to the incubator. Exposure starts at day 0 of plating and is continued over twelve days of network development until the experiment is terminated. Cells are fed with fresh medium on DIV 5 and 9, following the recordings on those days. The entire volume of media in the well is exchanged and any vehicle or compound treatment is renewed. Complete details are found in OP-NHEERL/ISTD/SBB/TJS/2015-03-r0 (available on request, email shafer.tim@epa.gov). Measurement of the electrical activity is non-invasive, and recordings can be made from the same plate over multiple different days of the culture. In cortical neurons, this allows for the measurement of extracellular action potentials over the period during which networks form in the MEA plate.
For `CC(C)=CC1C(C(=O)OCN2C(=O)C3=C(CCCC3)C2=O)C1(C)C` (stereo not drawn), the call was inactive. On to `CCCSP(=O)(OCC)Oc1ccc(Br)cc1Cl` (stereo not drawn), for which the call was inactive. For the compound `C[Si](Cn1cncn1)(c1ccc(F)cc1)c1ccc(F)cc1`, the AC50 (as a rule, the concentration giving half of the maximal activity seen) is 5.85 µM (active). Regarding `CSC1=N[C@@](C)(c2ccccc2)C(=O)N1Nc1ccccc1`, the call was inactive.

Consider `CCOP(=S)(OCC)Oc1cc(C)nc(C(C)C)n1`, for which the result was inactive. For `CCOP(=O)(OCC)Oc1cc(C)nc(C(C)C)n1`, the result was inactive. With `CCOP(=O)(SC(C)CC)N1CCSC1=O` (stereo not drawn), the call was inactive. In the case of `CCOP(=O)(NC(C)C)Oc1ccc(SC)c(C)c1` (stereo not drawn), the outcome was inactive and the half-maximal activity concentration (AC50) was 21 µM (active). As to `C#CCC1=C(C)C(OC(=O)C2C(C=C(C)C)C2(C)C)CC1=O` (stereo not drawn), the compound was classed as inactive. Turning to `CCOP(=S)(OCC)OC(Cl)C(Cl)(Cl)Cl` (stereo not drawn), the half-maximal activity concentration (AC50) was 50 µM (active) and 23.4 µM (active). Turning to `CCOP(=S)(OCC)Oc1ccc([N+](=O)[O-])cc1`, the compound was called inactive.

As for `COP(=O)(NC(C)=O)SC` (stereo not drawn), the result was inactive. As to `CC[C@H](C)[C@H]1O[C@]2(C=C[C@@H]1C)C[C@@H]1C[C@@H](C/C=C(\C)[C@@H](O[C@H]3C[C@H](OC)[C@@H](O[C@H]4C[C@H](OC)[C@@H](NC)[C@H](C)O4)[C@H](C)O3)[C@@H](C)/C=C/C=C3\CO[C@@H]4[C@H](O)C(C)=C[C@@H](C(=O)O1)[C@]34O)O2`, the AC50 was 13 nM (active) and 2.69 nM (active).

On to `CN1COCN(Cc2cnc(Cl)s2)C1=N[N+](=O)[O-]`, for which the result was inactive.

As for `CN(C)[C@@H]1C(=O)C(C(N)=O)=C(O)[C@@]2(O)C(=O)C3=C(O)c4c(O)cccc4[C@@](C)(O)[C@H]3[C@H](O)[C@@H]12`, the AC50 is 66.2 µM (active). Take `CCOP(=S)(OCC)SCCSCC`: the compound was called inactive.

In the case of `CC1=NNC(=O)N(/N=C/c2cccnc2)C1`, the compound was called inactive. Consider `CCOC(=O)CC(SP(=O)(OC)OC)C(=O)OCC` (stereo not drawn), for which the compound was called inactive. In the case of `CC(C)[C@H](C(=O)O[C@H](C#N)c1cccc(Oc2ccccc2)c1)c1ccc(Cl)cc1`, the concentration at half-maximal activity (AC50) is 4.47 µM (active). `CCCSP(=O)(OCC)SCCC`: the half-maximal activity concentration (AC50) is 36.2 µM (active) and 27.2 µM (active).

Take `COP(=O)(OC)C(O)C(Cl)(Cl)Cl` (stereo not drawn): the concentration at half-maximal activity (AC50) is 50 µM (active) and 15 µM (active). For `C[N+]1(C)CCCCC1`, the compound was called inactive. On to `CON=C(C(=O)OC)c1ccccc1CON=C(C)c1cccc(C(F)(F)F)c1`, for which the AC50 is 603 nM (active) and 625 nM (active). Regarding `O=[N+]([O-])c1cc(C(F)(F)F)c(Cl)c([N+](=O)[O-])c1Nc1ncc(C(F)(F)F)cc1Cl`, the half-maximal activity concentration (AC50) is 0.734 µM (active).

On to `S=C1NCCN1`, for which the AC50 is 5.64 µM (active). With `COP(=O)(OC)OC(Br)C(Cl)(Cl)Br` (stereo not drawn), the AC50 is 8.37 µM (active) and 12.8 µM (active). Turning to `CCCCSP(=O)(SCCCC)SCCCC`, the concentration at half-maximal activity (AC50) was 50 µM (active) and 16.1 µM (active). In the case of `C=C(C)[C@H]1Cc2c(ccc3c2O[C@@H]2COc4cc(OC)c(OC)cc4[C@@H]2C3=O)O1`, the AC50 is 35.4 nM (active) and 21.1 nM (active). Turning to `CC(C)N(C(=O)SCC(Cl)=C(Cl)Cl)C(C)C`, the AC50 is 27.3 µM (active). For the compound `CC(Oc1cccc(Cl)c1)C(=O)O` (stereo not drawn), the outcome was inactive. Same read-out and setting: the entry for `CC(=NC#N)N(C)Cc1ccc(Cl)nc1` is “inactive”.

With `CCOP(=S)(Oc1cnc(C(C)(C)C)nc1)OC(C)C` (stereo not drawn), the concentration at half-maximal activity (AC50) was 74.9 µM (active) and 9.65 µM (active).

The values above are taken from PubChem BioAssay (EPA / NIEHS).
